Results taken from PubChem BioAssay (Tox21).
Records with an inconclusive call do not appear. The source made the active and inactive calls. Calls come from the whole dose curve; as a rule, active = well fitted curve in the direction sought with a large enough effect in the repeat runs; inconclusive = weak or mixed curves; inactive = no such curve, though single readings can be large; an effect the other way counts as inactive or inconclusive.

What was measured:
[1] = qHTS RealTime-Glo MT Cell Viability Assay in HepG2 cells - 40 hour (AID 1224870); note: nearly all actives have a fitted effect of over 50% in size
Summary of the method: (§1)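 Real-time viability: cells seeded at 600 per well together with NanoLuc and cell-permeant prosubstrate, compounds added after 5 h incubation. Luminescence tracked at 0, 8, 16, 24, 32 and 40 h of exposure.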

[2] = A CellTox Green Cytotoxicity Assay to monitor cytotoxicity in HEK293 cells - 40 hour (AID 1224871); note: nearly all actives have a fitted effect of over 45% in size
Summary of the method: (§2)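 HEK293 cells premixed with CellTox Green dye were seeded at 600 cells/well and left 5 h at 37 C/5% CO2 before pin transfer of 23 nL compound in DMSO. Fluorescence from dye bound to dead-cell DNA was read during 40 h treatment.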

[3] = qHTS RealTime-Glo MT Cell Viability Assay in HEK293 cells - 16 hour (AID 1224872); note: top concentration of the series differs between compounds; nearly all actives have a fitted effect of over 50% in size
Summary of the method: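 Viability tracked continuously by luminescence as live cells reduce a prosubstrate for NanoLuc; HEK293 cells preincubated 5 h, compound-treated at 37 C, and read at 0, 8, 16, 24, 32 and 40 h.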

[4] = qHTS RealTime-Glo MT Cell Viability Assay in HepG2 cells - 8 hour (AID 1224873); note: nearly all actives have a fitted effect of over 55% in size
Summary of the method: as §1

[5] = qHTS RealTime-Glo MT Cell Viability Assay in HEK293 cells - 40 hour (AID 1224874); conditions: RealTime-Glo luminescence; max response: active compounds read low; note: nearly all actives have a fitted effect of over 50% in size
Summary of the method: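 HEK293 cells mixed with RealTime-Glo reagents (NanoLuc plus cell-permeant prosubstrate) at 600 cells/well, preincubated 5 h at 37 C/5% CO2, then given 23 nL compound in DMSO. Nonlytic luminescence from viable cells was read at 0, 8, 16, 24, 32 and 40 h.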

[6] = A CellTox Green Cytotoxicity Assay to monitor cytotoxicity in HEK293 cells - 24 hour (AID 1224875); note: series mostly up to about 77 µM; nearly all actives have a fitted effect of over 45% in size
Summary of the method: as §2

[7] = A CellTox Green Cytotoxicity Assay to monitor cytotoxicity in HepG2 cells - 16 hour (AID 1224876); note: nearly all actives have a fitted effect of over 45% in size
Summary of the method: (§3)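 HepG2 cells were seeded together with the CellTox Green dye at 600 cells/well, left 5 h at 37 C/5% CO2, then given compounds in DMSO. Fluorescence from dye bound to dead-cell DNA was read repeatedly over 40 h of treatment at 37 C.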

[8] = qHTS RealTime-Glo MT Cell Viability Assay in HepG2 cells - 32 hour (AID 1224877); note: nearly all actives have a fitted effect of over 55% in size
Summary of the method: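 Viability was tracked continuously by NanoLuc luminescence from prosubstrate reduced by living HepG2 cells, at successive time points over 40 h of compound exposure. Cells with reagent were preincubated 5 h at 37 °C before compound addition.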

[9] = A CellTox Green Cytotoxicity Assay to monitor cytotoxicity in HepG2 cells - 24 hour (AID 1224878); note: nearly all actives have a fitted effect of over 45% in size
Summary of the method: as §3

[10] = A CellTox Green Cytotoxicity Assay to monitor cytotoxicity in HepG2 cells - 40 hour (AID 1224879); note: nearly all actives have a fitted effect of over 40% in size
Summary of the method: as §3
% is set by controls: 0 for no effect and ±100 for the full control effect.

CC[C@@H](CO)NCCN[C@@H](CC)CO
inactive: Potency [1] | Potency [2] | Potency [3] | Potency [4] | max response [5] 5.04% | Potency [6] | Potency [7] | Potency [8] | Potency [9] | Potency [10]

CN=C(N)NC(=O)Nc1c(C)cccc1C
inactive: Potency [1] | Potency [2] | Potency [3] | Potency [4] | max response [5] 5.93% | Potency [6] | Potency [7] | Potency [8] | Potency [9] | Potency [10]

C=CC(=O)NC(C)C
inactive: Potency [1] | Potency [2] | Potency [3] | Potency [4] | max response [5] 9.7% | Potency [6] | Potency [7] | Potency [8] | Potency [9] | Potency [10]

FC(F)(F)C(F)(F)C(F)(F)C(F)(F)CCI
inactive: Potency [1] | Potency [2] | Potency [3] | Potency [4] | max response [5] -4.67% | Potency [6] | Potency [7] | Potency [8] | Potency [9] | Potency [10]

Cc1cc([N+](=O)[O-])ccc1N
inactive: Potency [1] | Potency [2] | Potency [3] | Potency [4] | max response [5] -19.2% | Potency [6] | Potency [7] | Potency [8] | Potency [9] | Potency [10]

NC(=O)c1ccccc1[N+](=O)[O-]
inactive: Potency [1] | Potency [2] | Potency [3] | Potency [4] | max response [5] 13.7% | Potency [6] | Potency [7] | Potency [8] | Potency [9] | Potency [10]

O=CNNC=O
inactive: Potency [1] | Potency [2] | Potency [3] | Potency [4] | max response [5] 10.2% | Potency [6] | Potency [7] | Potency [8] | Potency [9] | Potency [10]

O=C(O)c1cccc(Oc2ccccc2)c1
inactive: Potency [1] | Potency [2] | Potency [3] | Potency [4] | max response [5] -1.97% | Potency [6] | Potency [7] | Potency [8] | Potency [9] | Potency [10]

Cc1ccc(N(CCO)CCO)cc1
inactive: Potency [1] | Potency [2] | Potency [3] | Potency [4] | max response [5] 0.166% | Potency [6] | Potency [7] | Potency [8] | Potency [9] | Potency [10]

CCN(CC)C(=O)N1CCN(C)CC1
inactive: Potency [1] | Potency [2] | Potency [3] | Potency [4] | max response [5] 4.18% | Potency [6] | Potency [7] | Potency [8] | Potency [9] | Potency [10]

COc1ccc(C)cc1
inactive: Potency [1] | Potency [2] | Potency [3] | Potency [4] | max response [5] 9.25% | Potency [6] | Potency [7] | Potency [8] | Potency [9] | Potency [10]

Cc1oc(=O)oc1COC(=O)[C@@H]1N2C(=O)[C@@H](NC(=O)[C@H](N)c3ccccc3)[C@H]2SC1(C)C
inactive: Potency [1] | Potency [2] | Potency [3] | Potency [4] | max response [5] 6.21% | Potency [6] | Potency [7] | Potency [8] | Potency [9] | Potency [10]

O=C(O)c1cc(Cl)cc(Cl)c1O
inactive: Potency [1] | Potency [2] | Potency [3] | Potency [4] | max response [5] -0.228% | Potency [6] | Potency [7] | Potency [8] | Potency [9] | Potency [10]

CC(C)(C)C(O)/C=C/c1ccc2c(c1)OCO2 (stereo not given)
inactive: Potency [1] | Potency [2] | Potency [3] | Potency [4] | max response [5] 1.57% | Potency [6] | Potency [7] | Potency [8] | Potency [9] | Potency [10]

Cc1ccc2c(c1)CCCN2
inactive: Potency [1] | Potency [2] | Potency [3] | Potency [4] | max response [5] 1.39% | Potency [6] | Potency [7] | Potency [8] | Potency [9] | Potency [10]

Cc1ccc(Nc2c(F)cccc2Cl)c(CC(=O)O)c1
inactive: Potency [1] | Potency [2] | Potency [3] | Potency [4] | max response [5] 5.05% | Potency [6] | Potency [7] | Potency [8] | Potency [9] | Potency [10]

N[C@@H](Cc1cc(I)c(O)c(I)c1)C(=O)O
inactive: Potency [1] | Potency [2] | Potency [3] | Potency [4] | max response [5] 3.01% | Potency [6] | Potency [7] | Potency [8] | Potency [9] | Potency [10]

O=C(c1ccccc1)c1ccc(O)cc1
inactive: Potency [1] | Potency [2] | Potency [3] | Potency [4] | max response [5] -20.1% | Potency [6] | Potency [7] | Potency [8] | Potency [9] | Potency [10]

CCCCCCCCCCCCCCCCCC(=O)OCC(CC)CCCC (stereo not given)
inactive: Potency [1] | Potency [2] | Potency [3] | Potency [4] | max response [5] 2.92% | Potency [6] | Potency [7] | Potency [8] | Potency [9] | Potency [10]

CCO[Si](C)(CCCOCC1CO1)OCC (stereo not given)
inactive: Potency [1] | Potency [2] | Potency [3] | Potency [4] | max response [5] 13.3% | Potency [6] | Potency [7] | Potency [8] | Potency [9] | Potency [10]

BrC(Br)C(Br)Br
inactive: Potency [1] | Potency [2] | Potency [3] | Potency [4] | max response [5] -12.1% | Potency [6] | Potency [7] | Potency [8] | Potency [9] | Potency [10]

CCOC(=O)c1ccc(NC(=O)CN2CCCCC2)cc1
inactive: Potency [1] | Potency [2] | Potency [3] | Potency [4] | max response [5] -19.4% | Potency [6] | Potency [7] | Potency [8] | Potency [9] | Potency [10]
